PubChem BioAssay (NCI)
About 83,000 compounds went through this panel and 20% of them were active in at least one assay; those are over-represented in the sample as a whole.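 Method: cells in 96-well plates; compound added at one concentration; 48 h incubation; percent growth measured; values under 10 scored active.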 The source made the active and inactive calls.

tested on: HL-60(TB) leukemia; experiment: NCI-60 one-dose screen, 48 h (100 = growth as untreated, 0 = no growth, -100 = all killed); details: 10 µM unless noted

| Structure (SMILES) | growth |
| --- | --- |
| COc1ccc(C/C(C)=C(/c2ccc(OCCCN(C)C)cc2)c2ccc(OC(C)=O)cc2)cc1 | 70.8% (inactive) |
| O=c1[nH]c(SCc2ccccc2)nc2nc(Nc3ccc(NC(=S)Nc4ccccc4)cc3)nc(-c3ccc(O)cc3O)c12 | 117% (inactive) |
| Nc1c(C(=O)Nc2ccccc2)sc2nc3c(cc12)C(=O)CCC3 | 19.4% (inactive) |
| CC1(c2ccccc2)NC(=O)NC1=O (stereo not given) | 104% (inactive) |
| CCC(=O)Oc1ccc2ccccc2c1 | 103% (inactive) |
| CCCCC/C=C/C/C=C/CCCCCCCC1=NC(C)(C)CN1C(C)C | 13.7% (inactive) |
| N#Cc1c(-c2ccccc2)nc(SCC(O)CN2CCOCC2)nc1N1CCOCC1 (stereo not given) | 72.2% (inactive) |
| Cc1ccc(N=Nc2c(N)nc(N)[nH]c2=O)cc1C | 97.3% (inactive) |
| CCCCCOc1ccc(C(=O)/C(Br)=C/C(=O)O)cc1 | 69.3% (inactive) |
| OCCN1CCN(c2cc(-c3cccc(OC(F)(F)F)c3)nc3ccc(N4CCCC4)cc23)CC1 | 62.8% (inactive) |
| Cc1ccc2c(c1)nc(C)n2-c1ncnc2c1CC(C)c1cc(O)ccc1N2C (stereo not given) | -5.44% (active) |
| CCN(CC)CCN1C(=O)c2c(c3c4ccccc4[nH]c3c3[nH]c4ccccc4c23)C1=O | 98.7% (inactive) |
| COc1ccc(C2=NN(C(=O)c3cc(OC)c(OC)c(OC)c3)C(c3ccc(N(C)C)cc3)C2)cc1 (stereo not given) | -18.4% (active) |
| CCC1CCCCN1C(=S)N/N=C(\C)c1ccccn1 (stereo not given) | 8.04% (active) |
| CCCCCCCCCCCCOC(=O)/C=C\C(=O)NC(N)=O | 52.3% (inactive) |
| O=C1c2cccc(NCCN=Cc3ccccc3O)c2C(=O)c2c(NCCN=Cc3ccccc3O)cccc21 | 31.6% (inactive) |
| COc1cc(OC)c(C(=O)C(CN(C)C)CN(C)C)cc1OC | -63.5% (active) |
| CCc1cccc(C)c1NC(=O)c1sc2nc3c(cc2c1N)CCCCC3 | -10.5% (active) |
| CC/C=C\C/C=C\C[C@H]1C/C=C2/C(=O)C=C[C@@H]2C/C=C\CCC(=O)O1 | 1.1% (active) |
| Clc1ccc(/C=C/c2nc(Nc3ccc(Cl)cc3)c3ccccc3n2)cc1 | 102% (inactive) |

| Structure (SMILES) | growth |
| --- | --- |
| CCC(C)/C(=C\C#N)NCCCN/C(=C/C#N)C(C)CC (stereo not given) | 64.6% (inactive) |
| CC/C=C\C/C=C/C=C1/C(=O)C=C[C@@H]1C/C=C\CCCC(=O)OC | 8.98% (active) |
| O=C(C=P(c1ccccc1)(c1ccccc1)c1ccccc1)CCl | -39.8% (active) |
| CC(C)(C)[Si](C)(C)OC1[C@@H](O[Si](C)(C)C(C)(C)C)[C@@H](CNC(=O)NC(=O)CCl)O[C@H]1n1cnc2c(NC(=O)Nc3ccccc3)ncnc21 (stereo not given in full) | -73.1% (active) |
| COc1ccc(Cn2cc3c(c2-c2ccccc2)CC(C)(C)c2cnoc2-3)cc1 | 16.7% (inactive) |
| O=C(Nc1ccc(C(=O)Nc2ccc(C3=NCCCN3)cc2)cc1)Nc1ccc(C2=NCCCN2)cc1 | 44.2% (inactive) |
| Cc1cc(-c2ccc(N=Nc3c(S(=O)(=O)O)cc4cc(S(=O)(=O)O)cc(O)c4c3O)c(C)c2)ccc1N=Nc1c(S(=O)(=O)O)cc2cc(S(=O)(=O)O)cc(O)c2c1O | 119% (inactive) |
| Nc1nc(Nc2cccc(F)c2)nc2ccccc12 | 28.6% (inactive) |
| Nc1cc(N)c(N)cc1N | 29.1% (inactive) |
| CCOC(=O)c1cc(/C(=N\O)c2cc(OC)c(OC)c(OC)c2)n2cc(C)cc(C)c12 | 9.42% (active) |
| CCOc1cc(/C=C/C(=O)CC(=O)/C=C/c2ccc(OC(=O)CNCCN(CC)CC)c(OCC)c2)ccc1OC(=O)CNCCN(CC)CC | -30.5% (active) |
| COc1ccc(-c2cc(-c3cccnc3)nc3sc4c(N)c(C(C)=O)c(-c5ccccc5)nc4c23)cc1OC | 78% (inactive) |
| O=C(/C=C(\Nc1ccccc1)c1ccccc1)c1cn(-c2ccc([N+](=O)[O-])cc2)nn1 | 114% (inactive) |
| Nc1ccc(Cl)c(S(=O)(=O)O)c1 | 90.5% (inactive) |
| COc1cccc(-c2cc(-c3cccc(Cl)c3)c(C#N)c(=O)[nH]2)c1 | 36.2% (inactive) |
| Cc1cc(=NO)cc(C)n1O | 81.6% (inactive) |
| Nc1ccc(-c2ccc(N)c(Br)c2)cc1Br | 7.99% (active) |
| NC1=CSC2=N/C(=C\c3ccc(Cl)cc3)C(=O)N12 | 39.9% (inactive) |
| O=C(CS(=O)c1oc(-c2cccs2)nc1S(=O)(=O)c1ccc(Br)cc1)c1ccccc1 (stereo not given) | 87.9% (inactive) |
| COc1ccc(C(=O)NNc2nc(Cl)nc(N3CCN(C(c4ccccc4)c4ccccc4)CC3)n2)cc1 | 21.3% (inactive) |
